# Data as given in PubChem BioAssay (Tox21).
# Results filed as inconclusive are left out. Where a call stands in place of a potency, no number is given. Calls of active or inactive are those of the source. Unless noted, the call rests on the fitted dose curve; in most records, active means well fitted curve in the direction sought with a large enough effect in the repeat runs; inconclusive means weak or mixed curves; inactive means no such curve, though single readings can be large; an effect the other way counts as inactive or inconclusive.
# Legend:
# [1] = qHTS assay to identify small molecule antagonists of the retinoid acid receptor (RAR) signaling pathway - cell viability counter screen (AID 1159551); further: nearly all actives have a fitted effect of over 35% in size
# Outline: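 Measured by luminescent ATP detection, viability reflects C3RL4 cells treated 6 h at 37 C with test chemicals in the presence of 1 uM (final) retinol.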
# [2] = qHTS assay to identify small molecule antagonists of the retinoic acid receptor (RAR) signaling pathway (AID 1159552; further: nearly all actives have a fitted effect of over 50% in size; further: potency means the concentration at half of the fitted maximal effect)
# Outline: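 Test chemicals and DMSO controls were pin-transferred onto C3RL4 cells a day after seeding; retinol (1 uM final) followed at once. Luminescent reporter output was quantified after 6 hr of co-incubation and 30 min with detection reagent.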
# [3] = qHTS assay to identify small molecule agonists of the retinoic acid receptor (RAR) signaling pathway (AID 1159553); further: potency means the concentration at half of the fitted maximal effect
# Outline: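 6 hr compound exposure (DMSO vehicle) of overnight-plated C3RL4 RARE-luc cells at 37 C; luminescence quantified after 30 min RT with luciferase reagent.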
# [4] = qHTS assay to identify small molecule antagonists of the estrogen related receptor (ERR) signaling pathway - cell viability counter screen (AID 1224818); further: series mostly up to about 46 µM
# Outline: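 Compounds dissolved in DMSO were applied to ERR cells seeded at 2,000 per well 6 h earlier. Cell viability followed 17.5 h later via 30-min CellTiter-Fluor fluorescence.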
# [5] = qHTS assay to identify small molecule antagonists of the estrogen related receptor signaling pathway with the pleiotropic PPARgamma coactivator (PGC) cell viability counter screen (AID 1224822; further: series mostly up to about 46 µM)
# Outline: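 Counter screen for cell viability: PGC/ERR cells, 6 h pre-incubation after plating, 17.5 h compound exposure at 37 C, fluorescence from CellTiter-Fluor after 30 min.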
# [6] = qHTS assay to identify small molecule agonists of the estrogen related receptor (ERR) signaling pathway (AID 1224820)
# Outline: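 Luminescence readout (One-Glo, 30 min RT) from NTP-supplied ERR cell line exposed to compounds for 18 h at 37 C. Cells seeded 2,000 per well and pre-incubated 6 h before pin-tool compound transfer.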
# [7] = tested on: estrogen-related receptor alpha (ERRalpha) with PGC-1alpha coactivator, human; assay: qHTS assay to identify small molecule antagonists of the estrogen related receptor signaling pathway with the pleiotropic PPARgamma coactivator (PGC) (AID 1224821; calls by dose curve;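 further: series mostly up to about 46 µM; lower luminescence signal means antagonism of PGC/ERR signalling; nearly all actives have a fitted effect of over 50% in size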)
# Outline: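 PGC/ERR reporter cells; 6 h pre-incubation 37 C/5% CO2; pin-tool compound in DMSO, 18 h 37 C; One-Glo added, 30 min RT; luminescence read. qHTS antagonist mode.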
# [8] = qHTS assay to identify small molecule agonists of the estrogen related receptor signaling pathway with the pleiotropic PPARgamma coactivator (PGC) (AID 1224823)
# Outline: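 Luminescence readout (One-Glo, 30 min RT) from PGC/ERR cell line treated 18 h at 37 C with pin-tool-delivered DMSO compound solutions; cells plated 6 h before dosing. Quantitative HTS format.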
# [9] = qHTS assay to identify small molecule antagonists of the estrogen related receptor (ERR) signaling pathway (AID 1224819;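 further: luminescence from an ERR-driven luciferase reporter measured with One-Glo reagent; series mostly up to about 46 µM; nearly all actives have a fitted effect of over 50% in size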)
# Outline: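 Compounds dissolved in DMSO were pin-transferred onto ERR cells that had been plated 6 h earlier, and cells were then incubated 18 h at 37 C; signal was luciferase luminescence via One-Glo.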
smiles,measurement,setting,value
Cc1ccc(O)c([C@H](CCN(C(C)C)C(C)C)c2ccccc2)c1,Potency,[1],inactive
same,Potency,[2],inactive
same,Potency,[3],inactive
CCCCOc1ccc(CC(=O)NO)cc1,Potency,[1],inactive
same,Potency,[2],inactive
same,Potency,[3],29.8 µM (active)
CC(C)(C)C(=O)OCOP(=O)(COCCn1cnc2c(N)ncnc21)OCOC(=O)C(C)(C)C,Potency,[1],inactive
same,Potency,[2],3.76 µM (active)
O=C(NN1CCCC1)NS(=O)(=O)c1ccc(Cl)cc1,Potency,[1],inactive
same,Potency,[2],inactive
same,Potency,[3],inactive
CCCCCC(CO)CCC (configuration not stated),Potency,[1],inactive
same,Potency,[2],inactive
same,Potency,[3],inactive
O=c1c2ccccc2nnn1CCl,Potency,[1],inactive
same,Potency,[2],inactive
Nc1cnn([C@@H]2O[C@H](CO)[C@@H](O)[C@H]2O)c(=O)n1,Potency,[1],inactive
same,Potency,[2],inactive
same,Potency,[3],inactive
CCCCOC(O)CC (configuration not stated),Potency,[1],inactive
same,Potency,[2],inactive
same,Potency,[3],inactive
CC(C)c1cccc(C(C)C)c1NC(=O)NS(=O)(=O)c1cc(C(C)(C)O)co1,Potency,[1],inactive
same,Potency,[2],inactive
same,Potency,[3],inactive
CCCCC(CC)COCCCN (configuration not stated),Potency,[1],inactive
same,Potency,[2],inactive
same,Potency,[3],inactive
CC(=O)Nc1ccc(/C=N/NC(N)=S)cc1,Potency,[1],inactive
same,Potency,[2],inactive
same,Potency,[3],inactive
C=C(C)C(=O)OCCOc1ccccc1,Potency,[1],inactive
same,Potency,[2],inactive
CCCC(C)C,Potency,[1],inactive
same,Potency,[2],inactive
same,Potency,[3],inactive
CN(C)CC[C@@H](c1ccc(Br)cc1)c1ccccn1,Potency,[1],inactive
same,Potency,[2],inactive
same,Potency,[3],inactive
same,outcome,[4],inactive
same,outcome,[5],inactive
N=C(N=C(N)N)N1CCOCC1,Potency,[1],inactive
same,Potency,[2],inactive
same,Potency,[3],inactive
NCCCOCCOCCOCCCN,Potency,[1],inactive
same,Potency,[2],inactive
same,Potency,[3],inactive
CC(=O)c1ccc2c(c1)[C@H](NC(=O)c1ccc(F)cc1)[C@@H](O)C(C)(C)O2,Potency,[1],inactive
same,Potency,[2],inactive
same,Potency,[3],inactive
C1CCC2OC2C1 (configuration not stated),Potency,[1],inactive
same,Potency,[2],inactive
same,Potency,[3],inactive
CN1CCN(C2=Nc3cc(Cl)ccc3Nc3ccccc32)CC1,Potency,[1],inactive
same,Potency,[2],inactive
same,Potency,[3],inactive
same,outcome,[4],inactive
Cc1ncsc1CCO,Potency,[1],inactive
same,Potency,[2],inactive
same,Potency,[3],inactive
CCCc1ccccc1,Potency,[1],inactive
same,Potency,[2],inactive
same,Potency,[3],inactive
Nc1nc(CC(=O)O)cs1,Potency,[1],inactive
same,Potency,[2],inactive
Oc1ccc(Cc2ccccc2)cc1,Potency,[1],inactive
same,Potency,[2],inactive
same,Potency,[3],inactive
CC(C)(C)c1cc(CO)cc(C(C)(C)C)c1O,Potency,[1],inactive
same,Potency,[2],inactive
same,Potency,[3],inactive
CCN(CC)CCc1nc(-c2ccccc2)no1,Potency,[1],inactive
same,Potency,[2],inactive
CC(C)CCCCCCOC(=O)c1ccc(C(=O)OCCCCCCC(C)C)c(C(=O)OCCCCCCC(C)C)c1,Potency,[1],inactive
same,Potency,[2],inactive
same,Potency,[3],inactive
Cc1ccc(C(=O)C(C)CN2CCCCC2)cc1 (configuration not stated),Potency,[1],inactive
same,Potency,[3],inactive
CCOc1nc2cccc(C(=O)O)c2n1Cc1ccc(-c2ccccc2-c2nn[nH]n2)cc1,Potency,[1],inactive
same,Potency,[2],inactive
same,Potency,[3],inactive
CC(C)(C)c1ccc(OCC2CO2)cc1 (configuration not stated),Potency,[1],inactive
same,Potency,[2],inactive
same,Potency,[3],12.4 µM (active)
CC[C@]12CCCN3CCc4c(n(c5ccccc45)C(=O)C1)[C@@H]32,Potency,[1],inactive
same,Potency,[3],inactive
CC(=O)c1c(C)c([N+](=O)[O-])c(C(C)(C)C)c([N+](=O)[O-])c1C,Potency,[1],inactive
same,Potency,[2],inactive
same,Potency,[3],inactive
CCOC(=O)CC(=O)c1cc(F)c(Cl)nc1Cl,Potency,[1],inactive
same,Potency,[2],inactive
same,Potency,[3],inactive
CCCCCCCCN(C)C,Potency,[1],inactive
same,Potency,[2],inactive
same,Potency,[3],inactive
O=C(Cl)c1ccc([N+](=O)[O-])cc1,Potency,[1],inactive
same,Potency,[2],inactive
same,Potency,[3],inactive
Cc1cc(CC(=O)O)c(C)n1-c1ccc(Cl)cc1,Potency,[1],inactive
same,Potency,[2],inactive
same,Potency,[3],inactive
Cc1ccc(C(C)c2ccc(C)c(C)c2)cc1C,Potency,[2],inactive
same,Potency,[3],inactive
Cc1occc1S,Potency,[3],inactive
COC(Cc1ccccc1)OC,Potency,[1],inactive
same,Potency,[3],inactive
CC(=O)CC(=O)c1ccccc1,Potency,[2],inactive
same,Potency,[3],inactive
C1=Cc2ccccc2C1,Potency,[1],inactive
same,Potency,[3],inactive
CN1CCC(OC(c2ccccc2)c2ccccc2)CC1,Potency,[2],inactive
same,Potency,[3],inactive
CN(C(=O)CCCOc1ccc2[nH]c(=O)ccc2c1)C1CCCCC1,Potency,[1],inactive
same,Potency,[3],inactive
same,outcome,[4],inactive
same,outcome,[6],inactive
same,outcome,[7],inactive
same,outcome,[5],inactive
same,outcome,[8],inactive
N#Cc1cc2ccccc2c2ccccc12,Potency,[2],inactive
same,Potency,[3],inactive
COCCO,Potency,[2],inactive
same,Potency,[3],inactive
CCOC(=O)C1=C(C)NC(C)=C(C(=O)OC)C1c1cccc([N+](=O)[O-])c1 (configuration not stated),Potency,[2],inactive
same,Potency,[3],inactive
same,outcome,[4],inactive
same,outcome,[5],inactive
CCC(C)N(C)C(=O)c1cc2ccccc2c(-c2ccccc2Cl)n1 (configuration not stated),Potency,[1],inactive
same,outcome,[4],inactive
same,outcome,[5],inactive
O=S1(=O)N=C(O)c2ccccc21,Potency,[3],inactive
C[C@@H](C1=C(CCN(C)C)Cc2ccccc21)c1ccccn1,Potency,[1],inactive
same,Potency,[3],inactive
O=C(O)Cc1sc(-c2ccccc2)nc1-c1ccc(Cl)cc1,Potency,[2],inactive
same,Potency,[3],inactive
CNCC[C@@H](Oc1ccccc1C)c1ccccc1,Potency,[3],inactive
OCCC1CCCCN1 (configuration not stated),Potency,[1],inactive
same,Potency,[3],inactive
N#CCc1cccc(C(F)(F)F)c1,Potency,[3],inactive
CC[C@H](C)[C@@H](C(=O)O)n1sc2ccccc2c1=O,Potency,[3],inactive
O=c1[nH]cnc2ccccc12,Potency,[2],inactive
same,Potency,[3],inactive
C=CC[N+]1([C@H]2C[C@H]3[C@@H]4CC[C@H]5C[C@H](OC(C)=O)[C@@H](N6CCCCC6)C[C@]5(C)[C@H]4CC[C@]3(C)[C@H]2OC(=O)CC)CCCCC1,Potency,[3],inactive
CN(C)C/C=C(/c1ccc(Br)cc1)c1cccnc1,Potency,[1],inactive
same,Potency,[3],inactive
same,outcome,[4],inactive
same,outcome,[5],inactive
CC(O)C1CCCCC1 (configuration not stated),Potency,[1],inactive
same,Potency,[3],inactive
CCOC(=O)C1=NN(c2ccccc2)C(=O)C1,Potency,[1],inactive
same,Potency,[3],inactive
CC(Cc1cccc(C(F)(F)F)c1)NCCOC(=O)c1ccccc1 (configuration not stated),Potency,[1],inactive
same,Potency,[3],inactive
CCCCOC(=O)/C=C\C(=O)OCCCC,Potency,[1],inactive
same,Potency,[3],inactive
CC(C)(C)C1CCCCC1O (configuration not stated),Potency,[1],inactive
same,Potency,[3],inactive
FC(F)(F)C(F)(F)C(F)(F)C(F)(F)C(F)(F)C(F)(F)CCI,Potency,[2],inactive
same,Potency,[3],inactive
OC(CCN1CCCCC1)(c1ccccc1)C1CCCCC1 (configuration not stated),Potency,[1],inactive
same,outcome,[4],inactive
same,outcome,[9],inactive
same,outcome,[6],inactive
same,outcome,[7],inactive
same,outcome,[5],inactive
same,outcome,[8],inactive
COc1ccc([C@@H]2Sc3ccccc3N(CCN(C)C)C(=O)[C@@H]2OC(C)=O)cc1,Potency,[1],inactive
same,Potency,[3],inactive
same,outcome,[4],inactive
same,outcome,[6],inactive
same,outcome,[5],inactive
CN(C)CC/C=C1\c2ccccc2COc2ccccc21,Potency,[2],21.1 µM (active)
same,Potency,[3],inactive
same,outcome,[4],inactive
same,outcome,[5],inactive
Oc1ccc(Sc2ccc(O)cc2)cc1,Potency,[2],inactive
CCN(CC)CCOC(=O)C1(c2ccccc2)CCCC1,Potency,[1],inactive
same,Potency,[3],inactive
CCC(=O)OC(C)(C)C1CC=C(C)CC1 (configuration not stated),Potency,[2],inactive
same,Potency,[3],inactive
O=C(CC(=O)c1ccccc1)c1ccccc1,Potency,[1],inactive
same,Potency,[3],8.27 µM (active)
CCCCc1cc2ccccc2c(OCCN(C)C)n1,Potency,[1],inactive
same,Potency,[3],inactive
CCCCCc1ccc(N)cc1,Potency,[1],inactive
same,Potency,[3],inactive
O=C(O)Cc1cc(I)c(Oc2ccc(O)c(I)c2)c(I)c1,Potency,[1],inactive
same,Potency,[3],inactive
CC(C)NCC(O)COc1ccc(CC(N)=O)cc1 (configuration not stated),Potency,[1],inactive
same,Potency,[3],inactive
same,outcome,[4],inactive
same,outcome,[5],inactive
